mIDH1 inhibitor: inhibitors of human mutant IDH1 R132H; O75874; IDH1-R132H enzyme, NADPH consumption, diaphorase/resazurin fluorescence; Potency, µM (titrated, usually from 76.6 µM), for inactives: at the highest dose activity change, negative = inhibition, hits mostly inhibitors; 390,000 tested, 0.093% active; AID 602179; further: on the % scale 0 is the no-effect control and ±100 the full control effect; nearly all actives have a fitted effect of over 65% in size
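IDH1-R132H (0.5 ug/mL) preincubated 30 min with compound, then NADPH (0.016 mM) and alpha-KG (2 mM) added; 80 min at RT, pH 7.5. Remaining NADPH coupled via diaphorase/resazurin to fluorescence (540/590 nm); concentration-response curves normalized to no-enzyme control.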
A-T KAP1 phos: potential ataxia-telangiectasia treatments restoring KAP-1 phosphorylation; F2112 A-T fibroblasts, KAP-1 phosphorylation AlphaLISA; neocarzinostatin DNA damage 30 min before lysis; Potency, µM (top dose mostly 57.5 µM), without a hit: at the top dose activation, hits mostly activators; 320,000 tested, 0.19% active; further: % of control where 0% means no effect; nearly all actives have a fitted effect of over 45% in size
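ATM-like activity read as KAP-1 phosphorylation via AlphaLISA donor/acceptor antibody pairs after lysis and 6 hr at 25C. Cells were ATM-null patient fibroblasts (F2112, hTERT), dosed 60 min, then exposed to the DSB inducer NCS for 30 min.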
NPSR antag: blocks cAMP signaling of the human neuropeptide S receptor. Q6W5P4. CHO-NPSR cells, cAMP TR-FRET, antagonist mode. Potency, µM (highest dose often 38.3 µM), inactives show at the highest dose activity change, negative = inhibition, usual class: inhibitors. 220,000 tested, 1% active; further: on the % scale 0 is the no-effect control and ±100 the full control effect; nearly all actives have a fitted effect of over 50% in size
Target sequence (Q6W5P4 whole entry, looked up): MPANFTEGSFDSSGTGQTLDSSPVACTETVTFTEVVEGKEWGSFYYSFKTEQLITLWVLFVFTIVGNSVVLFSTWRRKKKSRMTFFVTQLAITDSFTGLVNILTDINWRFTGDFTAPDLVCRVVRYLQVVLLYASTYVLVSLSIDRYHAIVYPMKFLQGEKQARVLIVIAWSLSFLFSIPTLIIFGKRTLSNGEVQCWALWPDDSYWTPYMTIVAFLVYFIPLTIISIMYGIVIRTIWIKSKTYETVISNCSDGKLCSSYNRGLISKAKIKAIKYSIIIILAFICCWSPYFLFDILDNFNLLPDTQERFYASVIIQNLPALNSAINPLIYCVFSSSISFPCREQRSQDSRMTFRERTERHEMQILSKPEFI
HttQ103 aggreg: mutant huntingtin aggregation inhibition; PC12 HttQ103-GFP aggregates, Acumen cytometry, 40 h; Potency, µM (doses to about 46.1 µM), without a hit: at the top dose activity change, negative = inhibition, hits mostly inhibitors; 220,000 tested, 1.1% active; AID 1688; further: on the % scale 0 is the no-effect control and ±100 the full control effect; nearly all actives have a fitted effect of over 60% in size
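Read-out: GFP aggregate count by laser scanning cytometer (488 nm excitation, 500-530 nm emission, 1–25 µm objects >6 SD above background). Cells: PC12, inducible HTTex1-Q103-GFP, 100 nM tebufenozide; compounds titrated.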
HTT ATP protect: cytoprotection in Huntington HTT-Q103 PC12 cell model; 230,000 tested, 0.14% active; PC12 HTT-Q103 induced, cytoprotection, ATP luminescence, 40 h; Potency, µM (series often up to 56.4 µM), inactives show cytoprotection (ATP increase), most hits filed as activators; further: % of control where 0% means no effect; nearly all actives have a fitted effect of over 45% in size
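Huntington model: PC12 line, ecdysone-inducible HTTQ103 exon1–GFP, tebufenozide 100 nM. Test articles in a dose series. Endpoint luminescence from cellular ATP.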
* marks the source's active call; other numbers are inactive results; ? = inconclusive; · = no result shown; [ ] = remark or other dose. Sampled rows, rich in hits. Any-hit rate of the full collection: about 1.1%. The call rests on the fitted dose curve; in most records, active means well fitted curve in the direction sought with a large enough effect; inconclusive means small, poorly fitted or top-dose-only effect, or another doubt; inactive means no such curve, though single readings can be large; an effect the other way counts as inactive or inconclusive. Potency means the concentration at half of the fitted maximal effect.

SMILES	mIDH1 inhibitor	A-T KAP1 phos	NPSR antag	HttQ103 aggreg	HTT ATP protect
COCc1cc(C)nc(OCC(=O)N/N=C/c2ccccc2O)c1C#N	2%	18%	4%	11µM*	-102%
Cc1cccc2sc(N(Cc3cccnc3)C(=O)c3cccs3)nc12	-9%	·	·	·	·
Cc1ccc(-c2c(C)n3c4c(=O)n(C)c(=O)n(C)c4nc3n2CCO)cc1	28%	·	·	·	·
CCCCCCNC(=O)N[C@H](C(=O)NCCC[C@H]1CN2C(=NC[C@H]2C)N1CCC(c1ccccc1)c1ccccc1)C(C)O (some centres not stated)	·	-19%	10µM*	-32%[9.22 µM]	-9%[10 µM]
CCN1/C(=C/c2ccc3cc(C)ccc3[n+]2CC)Sc2cc(C)ccc21	0%	0%	-45%	1µM*	-140%
CCN1CCC[C@@H]1CNC(=O)c1c(OC)ccc(I)c1O	·	·	·	·	-5%[1.9 µM]
CN1C(=O)CSc2ccc(NC(=O)N3CCN(c4ccccn4)CC3)cc21	1%	2%	-2%[46.1 µM]	?	-7%[10 µM]
COc1ccc(S(=O)(=O)N(C(C)=O)c2ccc(OC(C)=O)c3ccccc23)cc1[N+](=O)[O-]	3%	4%	-18%[46.1 µM]	6.3µM*	-4%[10 µM]
Oc1c(CN2CCc3ccccc3C2)cc(Cl)c2cccnc12	13%	-9%	6.3µM*	?	-81%
O=C1C[C@H]2C(=O)[C@@H]1[C@@H](C(=O)O)[C@H]2C(=O)O	·	·	·	·	-22%[10 µM]
CCOc1cc(CNc2ccc(N(C)C)cc2)cc(Br)c1OCC(=O)NC(C)(C)C	10%	-11%	10µM*	-19%	15%[10 µM]
C/C(Cl)=C\Cn1c(NCCc2ccccc2)nc2c1c(=O)n(C)c(=O)n2C	2%	4%	-11%[46.1 µM]	4.5µM*	-64%
Cc1c(-c2ccccc2)oc2c(C(=O)N3CCN(c4ccc([N+](=O)[O-])cc4)CC3)cccc2c1=O	1%	1%	?	4µM*	-25%[10 µM]
CC(=O)O[C@H]1C(=O)[C@]2(C)[C@H]([C@H](OC(=O)c3ccccc3)[C@@]3(O)C[C@H](OC(=O)[C@@H](O)[C@@H](NC(=O)c4ccccc4)c4ccccc4)C(C)=C1C3(C)C)[C@]1(OC(C)=O)CO[C@@H]1C[C@@H]2O	·	·	·	·	-3%
CN(C(=O)c1ccc2c(c1)N(Cc1ccccc1F)C(=O)c1ccccc1S2(=O)=O)C1CCCCC1	14%	·	·	·	·
CC1CCN(c2ncnc3ccccc23)CC1	6%	0%	-18%[46.1 µM]	22µM*	24%[10 µM]
Cc1ccc(SCc2[nH]nc3c2C2(CCSCC2)C(C#N)=C(N)O3)cc1	-19%	2%	-12%[46.1 µM]	6%	-4%
Cc1ccc(C(=O)Nc2nnc(SCc3cc(=O)c4c(C)ccc(C)c4[nH]3)s2)cc1	17%	·	·	·	·
OC(c1ccccn1)C(O)c1ccccn1 (configuration not stated)	-3%	·	·	·	·
O=C(O)CCS(=O)(=O)c1nc(-c2cccs2)cc(C(F)(F)F)n1	4%	-2%	-6%[46.1 µM]	?	4%
CSc1nc(Oc2ccc3ccccc3c2)c2ccccc2n1	6%	21%	-11%[46.1 µM]	10µM*	-24%[10 µM]
N#C/C(=N\Nc1ccc(Cl)cc1)C(=O)c1ccccc1	5%	5%	13µM*	?	-55%
C/C(=N\NC(N)=S)C1C2C3CC4C5CC(C42)C1C53 (configuration not stated)	0%	1%	0%	-24%	11µM*
CCN1CCN(c2c(S(=O)(=O)c3ccc(C)c(C)c3)cnc3cc(OC)c(OC)cc23)CC1	-10%	·	·	·	·
CCn1ccc2cc(S(=O)(=O)N3CCCN(C(=O)NCCOC)CC3)ccc21	-32%	·	·	·	·
SMILES	mIDH1 inhibitor	A-T KAP1 phos	NPSR antag	HttQ103 aggreg	HTT ATP protect
c1ccc2c(c1)OCC(c1csc3ncnc(N4CCCC4)c13)O2 (configuration not stated)	3%	-2%	?	18µM*	-9%
COc1ccc(C)cc1S(=O)(=O)N(CC(=O)NCc1ccc(Cl)cc1)Cc1ccccc1	5%	·	?	28µM*	-25%[10 µM]
O=C(NC1CCCCC1)C(c1ccc(F)cc1)N(C(=O)Cc1ccsc1)c1ccc(F)cc1 (configuration not stated)	5%	4%	-3%[46.1 µM]	-5%	6%
[Cu].[O-]/N=C1/C(=[OH+])Nc2ccccc21.[O-]Nc1c(O)[nH]c2ccccc12	·	·	·	·	-4%[10 µM]
COc1ccc(C(=O)n2cc(C(=O)c3cc(C)ccc3O)cn2)cc1	0%	-2%	16%	32µM*	3%[10 µM]
C/C(=C\COc1cc(=O)[nH]c2ccccc12)CC[C@@H](O)C(C)(C)O	·	·	·	·	-10%
CC(C)n1c(SCC(=O)Nc2nc3c(s2)CCCC3)nc2c1c(=O)n(C)c(=O)n2C	-8%	-1%	-7%[46.1 µM]	13µM*	4%[10 µM]
CCCCN(c1nc2ccccc2nc1Cl)S(=O)(=O)c1ccc(C)cc1	0%	10µM*	·	·	·
